Screen size: about 310,000 compounds; about 14,000 (4.5%) showed an effect of 50% or more. Effects have a minus sign here. The sample as a whole holds a higher share of strong results than the screen did.
Molecular target: human ether-à-go-go-related gene (hERG) potassium channel (human, UniProt Q12809)
Test: primary screen, population patch clamp on CHO cells stably expressing hERG; higher = less effect of the substance
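Note: peak tail current of the secondary pulse compared with the same well before compound.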

human ether-à-go-go-related gene (hERG) potassium channel, sequence (Q12809 whole entry, looked up): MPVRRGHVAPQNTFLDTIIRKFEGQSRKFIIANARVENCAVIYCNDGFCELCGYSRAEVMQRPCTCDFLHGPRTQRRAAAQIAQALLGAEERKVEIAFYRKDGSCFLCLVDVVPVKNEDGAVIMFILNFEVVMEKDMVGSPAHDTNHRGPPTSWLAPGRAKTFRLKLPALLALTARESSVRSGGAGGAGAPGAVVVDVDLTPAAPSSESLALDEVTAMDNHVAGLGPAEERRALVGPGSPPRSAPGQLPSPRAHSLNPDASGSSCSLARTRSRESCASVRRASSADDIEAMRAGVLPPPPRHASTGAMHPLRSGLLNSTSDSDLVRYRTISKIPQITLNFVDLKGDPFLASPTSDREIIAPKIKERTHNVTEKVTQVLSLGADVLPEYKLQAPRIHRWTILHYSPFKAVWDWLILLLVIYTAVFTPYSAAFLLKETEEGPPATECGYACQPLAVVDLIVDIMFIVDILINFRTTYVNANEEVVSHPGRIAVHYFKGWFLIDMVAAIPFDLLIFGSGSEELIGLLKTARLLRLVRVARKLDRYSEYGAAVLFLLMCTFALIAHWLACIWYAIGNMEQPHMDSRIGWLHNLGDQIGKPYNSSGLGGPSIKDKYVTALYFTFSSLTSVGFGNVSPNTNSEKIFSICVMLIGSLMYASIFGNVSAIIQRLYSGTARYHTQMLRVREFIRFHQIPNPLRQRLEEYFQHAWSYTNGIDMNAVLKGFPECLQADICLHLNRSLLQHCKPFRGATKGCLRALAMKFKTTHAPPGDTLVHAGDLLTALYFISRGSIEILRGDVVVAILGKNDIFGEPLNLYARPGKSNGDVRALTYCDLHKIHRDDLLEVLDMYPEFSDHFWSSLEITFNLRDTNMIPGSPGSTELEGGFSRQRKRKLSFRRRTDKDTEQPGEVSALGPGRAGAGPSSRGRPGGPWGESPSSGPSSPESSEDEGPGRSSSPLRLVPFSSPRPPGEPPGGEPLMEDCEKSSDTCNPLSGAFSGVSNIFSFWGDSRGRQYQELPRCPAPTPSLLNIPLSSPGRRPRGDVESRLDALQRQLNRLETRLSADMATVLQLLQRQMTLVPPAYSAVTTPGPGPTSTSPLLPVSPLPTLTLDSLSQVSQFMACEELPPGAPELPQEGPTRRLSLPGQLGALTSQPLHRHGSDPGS

| Structure (SMILES) | hERG current change (%, negative = inhibition) at 10uM [%] |
| --- | --- |
| CCCC(C)NC(=O)COC(=O)c1ccc2c(c1)C(=O)N(Cc1ccco1)C2=O (stereo not drawn) | 15.8 |
| COCCNC(=O)c1cc2c(=O)n3cccc(C)c3nc2n(Cc2ccncc2)c1=N | -70 |
| Cc1ccc(CN=C(N)Nc2nc(C)cc(C)n2)cc1.Cl | -76.1 |
| CN(C)CCCn1c(SCc2c(Cl)cccc2Cl)nnc1-c1ccncc1.O=C(O)C(=O)O | -0.471 |
| O=C(Cc1ccc(Cl)cc1)Nc1ccccc1N1CCOCC1 | 5.94 |
| CCCCn1c(SCC(=O)Nc2cccc(C)n2)nnc1-c1ccco1 | -76 |
| Cc1ccc(C)c(CN2CCC(CNC(=O)Nc3ccc(F)c(Cl)c3)CC2)c1 | -65 |
| COc1ccc(C2C(C#N)=C(SC)NC3=C2C(=O)CC(C)(C)C3)cc1 (stereo not drawn) | -15.4 |
| O=c1c2c3c(sc2n(CCN2CCOCC2)c(=O)n1Cc1ccco1)CCCCC3 | -44.3 |
| Cc1ccccc1-n1c(SC(C)C(N)=O)nnc1-c1cccnc1 (stereo not drawn) | -6.92 |
| COc1cc2[nH]c(=O)n(CCC(=O)NCCCN3CCN(c4ccccc4F)CC3)c(=O)c2cc1OC | -35.4 |
| O=[N+]([O-])c1cccc(S(=O)(=O)N2CCN(c3ccccn3)CC2)c1 | 4.57 |
| CCOC(=O)N1CCN(CC(=O)Nc2ccc(F)cc2F)CC1 | -28.6 |
| CCC(CC)C(=O)Nc1cccc(/C(C)=N/NC(=O)c2ccccc2Cl)c1 | 6.73 |
| CC1CCCCC1NC(=O)CCNC(=O)N1CC(=O)Nc2ccccc21 (stereo not drawn) | 10.5 |
| CC(=O)N/C(=C\c1ccc(C)o1)C(=O)NCc1ccccc1 | 21.8 |
| CC1(c2ccccc2)NC(=O)N(CC(=O)N2CCN(S(=O)(=O)c3cccc([N+](=O)[O-])c3)CC2)C1=O (stereo not drawn) | 5.57 |
| CCOc1ccc(CCNC(=O)c2cnccn2)cc1OCC | 11.1 |
| COc1cc2c(c(OC)c1OC)-c1c(cc3c(c1O)OCO3)C[C@@H](C)[C@@H](C)C2 | 0.26 |
| O=C1NC2NC(=O)N([N+](=O)[O-])C2N1 (stereo not drawn) | 14.6 |
| Cc1nn(-c2ccc([N+](=O)[O-])cc2)c(N)c1-c1ccccc1 | -19.1 |
| CCn1nc(C)cc1C(=O)N1CCCC(C(=O)c2ccccc2SC)C1 (stereo not drawn) | -1.16 |
| Cc1nn(C)c(C(=O)N/N=C/c2ccncc2)c1Cl | 7.35 |

| Structure (SMILES) | hERG current change (%, negative = inhibition) at 10uM [%] |
| --- | --- |
| COc1ccccc1N1CCN(CC(=O)Nc2ccnn2C2CCCC2)CC1 | 3.01 |
| CCCN1CNC(=S)N(Cc2ccccc2)C1 | 12.2 |
| CCNC(=S)N(CCc1ccccc1C)Cc1cc2cc(OC)c(OC)cc2[nH]c1=O | -22.3 |
| O=C(Nc1cccc(O)c1)C1CC(c2c(F)cccc2Cl)=NO1 (stereo not drawn) | -15.6 |
| Cc1ccc(CN(Cc2ccccn2)C(=O)Nc2c(F)cccc2F)cc1 | -0.968 |
| Cc1ccccc1-n1nnnc1SCC(=O)Nc1ccc(N2CCN(C)CC2)cc1 | -35.8 |
| CC(=O)c1ccc(S(=O)(=O)NCCC(=O)OCC(=O)N2CCCC2=O)cc1 | -7.6 |
| Cc1cc(Br)ccc1NC(=O)CNC(=O)Cc1ccc(S(=O)(=O)N2CCOCC2)s1 | -33.8 |
| COP(=O)(OC)C(Nc1ccc([N+](=O)[O-])cc1)c1ccccc1 (stereo not drawn) | -36.1 |
| CCOC(=O)c1cc(NCc2cccs2)ccc1N1CCOCC1 | -3.79 |
| CCN1CCN(c2nc(-c3ccccn3)nc3ccccc23)CC1 | -56.3 |
| COc1ccc(CN2CCC(c3nc4ccc(Cl)cc4[nH]3)CC2)cc1 | -76.3 |
| CCOc1ccc(NS(=O)(=O)c2ccc(Cl)c(C(=O)N(C)Cc3cccnc3)c2)cc1 | -25.9 |
| COc1ccc(OC)c(C2NC(=O)NC(C)=C2C(=O)Nc2ccc(C)cc2)c1 (stereo not drawn) | 5.98 |
| COc1ccc(-n2cnnc2SCC(=O)NC2CCS(=O)(=O)C2)cc1 (stereo not drawn) | 8.52 |
| COc1ccc2nc(C)c3cc(C)oc3c2c1 | -15.5 |
| CC(C)(C)OC(=O)N1CCC(c2c(C(=O)NCC3CCN(C4CCCC4)C3)cnn2-c2ccc(F)cc2)CC1 (stereo not drawn) | -50.5 |
| CC1CCN(C(=O)CN(C2CCCCC2)S(C)(=O)=O)CC1 | 1.15 |
| c1ccc(CSc2nnc3ccc(-c4ccncc4)nn23)cc1 | -58.3 |
| CCOc1ccc(C2c3[nH]c4ccccc4c3CCN2Cc2cn(CC)nc2C)cc1 (stereo not drawn) | -63.6 |
| CCC(=O)N1CCc2cc(S(=O)(=O)CCC(=O)NC3CCCCC3)ccc21 | 5.33 |
| CSc1ncc(CN2CCN(C3CCCCC3)C(CCO)C2)cn1 (stereo not drawn) | -16.9 |
| COC(=O)c1cc2c(ccn2-c2ccc(F)cc2)n1CC(=O)N1CCN(C(=O)c2ccco2)CC1 | -66.6 |

| Structure (SMILES) | hERG current change (%, negative = inhibition) at 10uM [%] |
| --- | --- |
| Cc1cccc(N2CCN(C(=O)c3cc(S(=O)(=O)N4CCCC4)cn3C)CC2)c1C | -38 |
| CC(=O)c1sc(NC(=O)CS(=O)(=O)c2ccccc2)nc1C | -25.3 |
| COc1ccc(N2CCN(C(=O)CNC(=O)Cc3ccccc3)CC2)cc1 | -13.3 |
| CC1CC(C)CN(S(=O)(=O)c2ccc3c(c2)oc(=O)n3CC(=O)N(C)Cc2ccccc2)C1 (stereo not drawn) | 7.04 |
| COc1ccc(S(=O)(=O)N2CCCCCC2)cc1NC(=O)c1ccccc1F | 3.54 |
| COCCn1c(C)cc(C(=O)CN2C(=O)NC3(CCCCCCC3)C2=O)c1C | -59 |
| CN(C)CCNC(=O)C1CC(=O)N(c2ccc(F)c(Cl)c2)C1 (stereo not drawn) | -11.2 |
| CCOC(=O)c1ccc(S(=O)(=O)N2CCN(CC(O)COc3ccc(C#N)cc3)CC2)cc1.O=C(O)C(=O)O (stereo not drawn) | -63.2 |
| COc1ccc(-c2nnn(CC(=O)c3ccc4c(c3)OCCO4)n2)cc1OC | 9.3 |
| O=C(O)CCCC(=O)N1CCN(c2cccc(Cl)c2)CC1 | 2.98 |
| COc1ccc(NC(=O)c2sc3ncnc(N4CCN(c5ccccn5)CC4)c3c2C)cc1Cl | -23 |
| Cc1ccc(-n2ncc3c2CCCC3NC(=O)c2ocnc2C)cc1C (stereo not drawn) | 1.26 |
| CCN1C(=O)CC(C(=O)Nc2ccc(F)cc2)SC1=Nc1ccc2c(c1)OCO2 (stereo not drawn) | -13.5 |
| O=C(CSc1nc2ccccc2[nH]1)NCc1ccco1 | -1.16 |
| O=C1c2ccccc2C(=O)N1CCCCN(C(=O)c1ccco1)c1ccc(Cl)cc1 | -55.7 |
| CC(C)Cn1c(N)c(C(=O)CSc2nc3ncc(Cl)cc3[nH]2)c(=O)n(C)c1=O | -0.019 |
| CCCCn1c(SCC(=O)OCC)nc2c1c(=O)[nH]c(=O)n2C | -41.9 |
| CC(C)NCCOCCOc1ccc(Cl)cc1Br.O=C(O)C(=O)O | -32.2 |
| CCOC(=O)C1=C(COC(=O)CCOc2cc(C)ccc2C)NC(=O)NC1C (stereo not drawn) | -26.5 |
| CCOC(=O)c1c(C)[nH]c(C(=O)OC(C)C(=O)NCc2ccccc2)c1C (stereo not drawn) | 17.4 |
| O=C(NCC1(N2CCCCC2)CCCCC1)c1ccc(NS(=O)(=O)c2ccc(F)cc2)cc1 | -42.9 |
| COC(=O)c1c(NC(=O)c2ccccc2)sc2c1CC(C)(C)NC2(C)C | -5 |
| CCN1CCN(C(=O)c2cc3c(s2)-c2ccccc2S(=O)(=O)C3)CC1 | -11.2 |

| Structure (SMILES) | hERG current change (%, negative = inhibition) at 10uM [%] |
| --- | --- |
| COc1cc(OC)c(OC)cc1CN1CCCC(C(=O)c2ccc3c(c2)OCO3)C1 (stereo not drawn) | -67.1 |
| COc1ccc(NC(=O)c2cncn2-c2ccccc2)cc1 | 13.7 |
| COc1cc(CNCCN2CCOCC2)ccc1OCC(=O)NC(C)(C)C.Cl | 6.17 |
| O=C(CCSc1ccc(F)cc1)Nc1ccc(-n2cnnn2)cc1 | -26.4 |
| O=C(CS(=O)(=O)c1ccc(F)cc1)Nc1nccs1 | 9.06 |
| CCN1C(=O)C(CC(=O)Nc2ccc(OC)cc2)N(CCN2CCOCC2)C1=S (stereo not drawn) | -4.13 |
| Cc1ccc(S(=O)(=O)Nc2ccc3c(c2)nc(CN2CCCC2)n3C)cc1 | -46.5 |
| O=C(c1cccc(-c2ccccc2F)c1)N1CC[C@@H](N2CCC(O)CC2)[C@H](O)C1 | -17.7 |
| COc1ccc(NC(=O)CSc2cn[nH]n2)cc1OC | 31.4 |
| C=CCn1c(SCC(=O)Nc2nccs2)nnc1-c1cc2cccc(OC)c2o1 | -4.98 |
| CCn1cc(C(=O)Nc2ncccc2O)c(=O)c2cc(F)c(N3CCN(C(=O)c4ccco4)CC3)cc21 | 1.98 |
| CCOc1ccc2oc(C(=O)NCc3nc4ccccc4[nH]3)c(C)c2c1 | 10.3 |
| Cc1cc(C(=O)N2CCCC(N3CCN(c4ccc(F)cc4)CC3)C2)c(C)o1 (stereo not drawn) | -59.1 |
| CC(c1nc2ccccc2n1Cc1ccccc1)N1CCCCC1 (stereo not drawn) | -65 |
| CN(C)CCN(C(=O)c1ccccc1Cl)c1nc2c(Cl)cccc2s1.Cl | -34.1 |
| COCCn1cnc2c1c(=O)n(CC(=O)NN)c(=O)n2Cc1ccccc1 | 8.95 |
| CCOC(=O)Cc1csc(NC(=O)COc2ccc3c(c2)CCC3)n1 | -1.14 |
| Nc1nc(CCl)nc(Nc2ccccc2)n1 | 20.7 |
| O=C(CN(CC1CCCO1)C(=O)CNS(=O)(=O)c1ccccc1)NCc1ccc(F)cc1 (stereo not drawn) | 11.9 |
| COc1ccc(C(=O)NCc2cc(C)nc3ccccc23)cc1 | -13.6 |
| CCOc1cc(C(=O)OCC(=O)Nc2cc(C)on2)cc(OCC)c1OCC | 2.29 |

Reference: publication PMC4336329 (PLoS ONE, 2015)
